Where “and” joins values, the source holds several entries; their conditions need not be identical. Identical values can stand only once. Hit rate of the full screen: of about 370,000 compounds, about 1,100 (0.3%) were called active. Rule as the data show it: active = inhibition above about 13%; inactive = the rest. The sample as a whole holds a higher share of actives than the screen did.
target: Methyl-CpG-binding domain protein 2 (Homo sapiens) (UniProt Q9UBB5); test: inhibitors of MBD2 binding to methylated DNA, primary screen, biochemical, TR-FRET, DNA-binding domain, human (AID 686964); conditions: MBD2 binding to methylated oligonucleotide, at 4.4 µM, hits give high values
Sequence (Q9UBB5 whole entry, looked up, the tested form may be a part): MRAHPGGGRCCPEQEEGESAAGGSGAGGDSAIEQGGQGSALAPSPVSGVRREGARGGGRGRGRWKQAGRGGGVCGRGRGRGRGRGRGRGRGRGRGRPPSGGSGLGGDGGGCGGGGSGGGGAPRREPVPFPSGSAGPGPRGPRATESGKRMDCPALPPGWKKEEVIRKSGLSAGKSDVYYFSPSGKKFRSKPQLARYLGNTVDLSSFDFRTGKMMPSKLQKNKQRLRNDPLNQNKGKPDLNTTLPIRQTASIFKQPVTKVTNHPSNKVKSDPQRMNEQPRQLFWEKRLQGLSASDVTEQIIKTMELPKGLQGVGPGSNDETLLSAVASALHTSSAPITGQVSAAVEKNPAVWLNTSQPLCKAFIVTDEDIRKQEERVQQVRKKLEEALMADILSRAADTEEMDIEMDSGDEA

Structure (SMILES)	inhibition
Nc1ccn([C@@H]2O[C@H](C(=O)N[C@H]3CCCCNC3=O)[C@@H](O)[C@H]2O)c(=O)n1	-2.88% (inactive)
Cc1ccc(N(C(=O)c2snc(C(N)=O)c2N)C(C(=O)NCC2CCCO2)c2c[nH]c3ccccc23)cc1 (stereo unspecified)	0.5% (inactive)
Oc1ccc(/C=C/c2c(F)cccc2F)c2cccnc12	-0.79% (inactive)
C=C1c2c(Cl)ccc(O)c2C(O)=C2C(=O)[C@]3(O)C(O)=C(C(N)=O)C(=O)[C@@H](N(C)C)[C@@H]3[C@@H](O)C12 (stereo partly specified)	27.8% (active)
Cc1cc(C(=O)NN=C/C=C/c2ccco2)n[nH]1	-1.33% (inactive)
CSc1ccc(CNCCN2CCOCC2)cc1	2.47% (inactive)
Cc1ccc(C(=O)Nc2ccc3c(c2)OCO3)cc1S(=O)(=O)N1CCCCC1	13.4% (active)
COc1ccc(CNC(=O)c2cc(C(=O)C3CC3)c[nH]2)cc1	1.85% (inactive)
CCOC(=O)c1sc(NC(=O)CCN2CCOCC2)c(C(=O)OCC)c1C	28.4% (active)
COCCNC(=S)N(C)[C@H]1C[C@H]2c3[nH]c4ccccc4c3CCN2C[C@H]1[C@H](C)O	-2.52% (inactive)
O=C(C[C@H]1C(=O)N(c2ccc(F)c(F)c2)C[C@@H]1Cc1ccccc1)Nc1ccccc1	5.88% (inactive)
CN1C(=O)CN2CCc3ccccc3C2c2cc(Cl)ccc21 (stereo unspecified)	-5.25% (inactive)
Cc1ccc(O)c(NC(=O)c2cc(-c3ccco3)on2)c1	-2.88% (inactive)
CCOC(=O)c1ccc(-n2c(CCC(=O)O)ccc2-c2ccccc2)cc1	14.6% (active)
O=C(NC1CCCCN(Cc2ccc(Cl)cc2)C1=O)c1ccc(Br)cc1 (stereo unspecified)	-2.53% (inactive)
Cc1ccc(NC(=O)C2CC(=O)N(c3ccc4c(c3)OCCO4)C2)cc1S(=O)(=O)N1CCCCCC1 (stereo unspecified)	2.94% (inactive)
Fc1ccc2nc(COCc3nc4ccc(F)cc4[nH]3)[nH]c2c1	-0.41% (inactive)
CCOc1ccc(-n2c(SCC(=O)Nc3cc(C)c(NC(=O)c4ccccc4)cc3OC)nnc2-c2cccs2)cc1	-6.74% (inactive)
COc1ccc(Cn2cc(COC(=O)N(C)Cc3ccccc3)nn2)cc1	1.89% (inactive)
CCOc1cc(-c2noc(CCC(=O)N3CCOCC3)n2)ccc1OC	-5.56% (inactive)
COC(=O)c1ccc2nc(-c3cccc(Br)c3)c(Cc3ccc(OC)cc3C)n2c1	14.9% (active)
COc1ccc2[nH]c3c(C)c4cc[n+](C)cc4c(C)c3c2c1	109% (active)

Structure (SMILES)	inhibition
CCOC(=O)C1C(c2ccc(O)cc2)NC(=O)NC1(O)C(F)(F)F (stereo unspecified)	-5.62% (inactive)
COc1nc(Oc2ccc(=O)n(C)n2)nc(N(C)C)n1	-3.73% (inactive)
CCCC[C@H](C(=O)N(CC)c1ccccc1)[C@@H](O)c1ccc2ccccc2c1	-3.72% (inactive)
Cc1ccc(-c2nc3c(Cl)cc(C(F)(F)F)cn3c2Cc2cccc(Cl)c2)cc1	-2.87% (inactive)
O=S(=O)(c1ccc(Br)cc1)n1ccc2ccccc21	-0.04% (inactive)
CNC(=O)C[C@H]1C(=O)N(Cc2ccccc2)C[C@@H]1CSC	3.38% (inactive)
CCOC(=O)C1C(=O)NCC1c1ccccc1 (stereo unspecified)	-0.38% (inactive)
Cc1ccc(Cn2cc(COC(=O)N(C)Cc3ccccc3)nn2)cc1	3.5% (inactive)
CCCCCCCCN1C(=O)[C@@H](CC(=O)NCc2ccccc2)C[C@@]2(C(=O)OC)C1=C[C@H](C(C)(C)C)O[C@@H]2C	3.75% (inactive)
O=C(Cc1ccc(Br)cc1)NCCN1CCOCC1	-0.23% (inactive)
COc1ccc(-c2ccc(CCC(=O)O)n2NC(=O)c2ccc(C(C)(C)C)cc2)cc1	-1.3% (inactive)
O=C(Nc1cc(Cl)cc(Cl)c1)OCCN1CCCC12CCC(c1ccccc1)CC2 (stereo unspecified)	-4.82% (inactive)
CCOc1ncccc1C(=O)Nc1ccc(S(=O)(=O)Nc2nc(C)cc(C)n2)cc1	-2.5% (inactive)
C=CC1=C(C(=O)O)N2C(=O)[C@@H](NC(=O)/C(=N/OCC(=O)O)c3csc(N)n3)[C@H]2SC1	73.1% (active)
COC(=O)C[C@H]1CC[C@H]2[C@H](COc3ccc(NC(=O)C4CC4)cc3C(=O)N2C)O1	-4.11% (inactive)
Cc1cccc(CN2CCN(C3CN(Cc4ccccc4)S(=O)(=O)C3)CC2)c1 (stereo unspecified)	1.18% (inactive)
O=C(Nc1cc(F)cc(F)c1)OC1CCC12CCC(c1ccccc1)CC2 (stereo unspecified)	0.3% (inactive)
Cc1cc2c(nc1C)CCCN2C	-0.93% (inactive)
CCN1CCN(C(=O)N(Cc2ccc(Cl)cc2)S(=O)(=O)c2ccc(C)cc2)CC1	2.19% (inactive)
Cc1cccc(S(=O)(=O)N(C)C[C@@H]2OCc3cnnn3CCCC(=O)N([C@H](C)CO)C[C@@H]2C)c1	3.06% (inactive)
COc1ccc(-n2cc(-c3ccccc3)c3c(=S)nc[nH]c32)cc1	14% (active)
CC1CCCCC1NC(=O)c1cn(C)c2ccc(S(=O)(=O)N3CCOCC3)cc2c1=O (stereo unspecified)	0.43% (inactive)

Structure (SMILES)	inhibition
COc1ccccc1C(=O)NC1CCCCN(C(C)C)C1=O (stereo unspecified)	6.15% (inactive)
CCC(=O)Nc1cccc(C2=NOC3(C2)C[C@@H](C(N)=O)N(C(=O)c2cc([N+](=O)[O-])cc([N+](=O)[O-])c2C)C3)c1 (stereo partly specified)	-0.08% (inactive)
O=C(c1n[nH]c2c1CCC2)N1CCCC(Nc2cccc(F)c2)C1 (stereo unspecified)	14.7% (active)
CN(CCc1ccccc1)C(=O)Cn1nc(-c2ccccc2)ccc1=O	-0.03% (inactive)
Cc1c(C=O)n(C)n(-c2ccccc2)c1=O	14.6% (active)
COc1ccc(Cl)cc1NC(=O)CCS(=O)(=O)c1ccc(Br)cc1	26.3% (active)
COC(CNC(=O)[C@H](Cc1ccccc1)NC1(C(=O)NC2CCCCC2)CCCCC1)OC	6.86% (inactive)
C/C=C/c1ccc(OCCCCN2CCC(C)CC2)c(OC)c1	-2.18% (inactive)
COc1ccc(Cn2cc(CN3[C@@H](CC(C)C)COc4cc(Br)ccc4S3(=O)=O)nn2)cc1	0.36% (inactive)
CC(C)(C)NC(=O)C(c1cccnc1)N(C(=O)c1cnco1)c1ccc(C(C)(C)C)cc1 (stereo unspecified)	2.09% (inactive)
Cc1ccc(-c2noc(CCC(=O)Nc3ccccc3N3CCN(C)CC3)n2)cc1	-4.01% (inactive)
CC(C)c1nc(CNC(=O)CC2C(=O)NCCN2Cc2cccc(F)c2F)cs1 (stereo unspecified)	24.3% (active)
CCOc1ccc(Oc2c(Cl)cnn(-c3ccc(C)cc3)c2=O)cc1	3.14% (inactive)
O=C(CSc1nc2ccccc2nc1N1CCCCC1)N1CCN(S(=O)(=O)c2cccc([N+](=O)[O-])c2)CC1	-6.32% (inactive)
O=C(NCc1cccs1)C1CCN(S(=O)(=O)c2ccccc2[N+](=O)[O-])CC1	0.44% (inactive)
Cc1c(CN2CCC(C)CC2)c(=O)n(-c2ccccc2)n1C	2.32% (inactive)
CN1[C@H](Cc2ccccc2)COc2cccc(N3CCSCC3)c2S1(=O)=O	3.96% (inactive)
Cc1cccc(NC(=O)C[C@H]2CC[C@H]3[C@@H](COc4ccc(NC(=O)Nc5ccccc5)cc4C(=O)N3C)O2)c1	14.6% (active)
Cc1ccc(OCc2nnc(SC/C=C/c3ccccc3)n2Cc2ccco2)cc1	-3.87% (inactive)
C[C@H](C(=O)N(C)c1ccccc1)[C@@H](O)c1ccc(Cl)cc1	-1.32% (inactive)
CC(C)C(=O)N1CCC2(CC1)Oc1ccc(F)cc1C(=O)C21CC(c2ccccc2)=NO1 (stereo unspecified)	-4.91% (inactive)
CCN(CC)CCOc1ccc2c(c1)C(=NNC(=O)c1ccccn1)c1cc(OCCN(CC)CC)ccc1-2	109% (active)

Structure (SMILES)	inhibition
CS(=O)(=O)N(C(=O)NC(=O)NC1CCS(=O)(=O)C1)C1CCCCC1 (stereo unspecified)	0.13% (inactive)
CC(C)C(C#CC1CC1)N(Cc1ccc2c(c1)OCO2)C(N)=NC(=O)/C=C/c1cccc(C(F)(F)F)c1 (stereo unspecified)	-0.7% (inactive)
COC(=O)[C@@H]1CC(O)CN1C(=O)C12CC3CC(CC(C3)C1)C2 (stereo partly specified)	2.14% (inactive)
COc1ccccc1C(=O)NCC(=O)OCC(=O)NNC(=O)c1ccc(Br)cc1	-6.8% (inactive)
CC(C)(C)C1C/C(=C/c2ccco2)C(=O)/C(=C/c2ccco2)C1 (stereo unspecified)	72% (active)
O=C(CCCCCN1C(=O)C2C3C=CC(C3)C2C1=O)Nc1ccccn1 (stereo unspecified)	-4.13% (inactive)
CC(=O)c1ccccc1NC(=O)COC(=O)C1COc2ccccc2O1 (stereo unspecified)	28.3% (active)
COc1cc(/C=C/C(=O)n2cnc3ccccc32)cc(OC)c1OC	-1.66% (inactive)
Brc1ccc(-c2n(-c3ccccn3)c3ccccc3[n+]2-c2ccccn2)cc1	27.6% (active)
COc1ccc(-c2cc(=O)oc3cc(OCC(=O)N(C)C4CCS(=O)(=O)C4)ccc23)cc1 (stereo unspecified)	2.11% (inactive)
O=C(Nc1c2c(nn1-c1ccccc1)CS(=O)(=O)C2)C1CCCC1	2.43% (inactive)
COc1cc(NC(=O)C2CCCN(S(=O)(=O)c3ccc(C(C)(C)C)cc3)C2)cc(OC)c1 (stereo unspecified)	-0.54% (inactive)
CCOC(=O)N1CCN(C(=O)C[C@@H]2C(=O)N(CCc3ccc(Cl)cc3)C3=CCCC[C@]32C(=O)OCC)CC1	-2% (inactive)
COc1nc(N(C)C)nc(N2CC(=O)N(CCNS(=O)(=O)c3ccc(C)cc3)C2=N)n1	15.6% (active)
COc1ccc(-c2noc(CCCC(=O)NC3CCCC3)n2)cc1OC	-2.51% (inactive)
O=c1[nH]cnc2c1c(-c1ccccc1)cn2-c1ccc(F)cc1	4.57% (inactive)
CC(C)CCN1CCC(C)(NC(=O)c2ccccc2)C1=O (stereo unspecified)	0.15% (inactive)
CCOc1ccc(S(=O)(=O)N2CCC(C(=O)NCc3ccccn3)CC2)cc1Cl	-0.81% (inactive)
C[C@H](O)[C@@H]1C(=O)N2CCc3c([nH]c4c(-c5ccc6c(c5)OCO6)cccc34)[C@@H]2C[C@@H]1N(C)C(=O)c1ccco1	-2.04% (inactive)
COc1ccc(CNC(=O)C2CCC(CNc3c(N4CCOCC4)c(=O)c3=O)CC2)cc1 (stereo unspecified)	-0.13% (inactive) and -5.05% (inactive)

Source: PubChem BioAssay AID686964 (The Scripps Research Institute Molecular Screening Center, 2013)
